According to PubChem BioAssay:
Calls of active or inactive are those of the source.

Experiments:
[1] = binders of probe aFSTL3 on microarray, primary screen, stem cell growth factor project, biochemical, small-molecule microarray, fluorescence 635/667 (AID 1064); conditions: higher = more signal;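 note: measures binding of the biotinylated anti-FSTL3 antibody to printed compounds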
[2] = binders from COS7 lysate, DM2A8 probe, primary screen, torsin A project, cell lysate, small-molecule microarray, fluorescence 635/667 (AID 1065); conditions: higher = more signal, COS7 lysate expressing mutant human TOR1A
[3] = binders of probe aFGF2 on microarray, primary screen, stem cell growth factor project, biochemical, small-molecule microarray, fluorescence 635/667 (AID 1067); conditions: higher = more signal;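 note: measures binding of biotinylated aFGF2 protein to printed compounds on slides; z-score merges feature fluorescence and signal-to-noise across triplicate slides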
[4] = binders of probe aFGF10 on microarray, primary screen, stem cell growth factor project, biochemical, small-molecule microarray, fluorescence 635/667 (AID 1071); conditions: higher = more signal;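 note: score merges 667 nm spot intensity and signal to noise from triplicate slides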
[5] = biological target: Neurogenic locus notch homolog protein 2 (Homo sapiens) (UniProt Q04721); assay: Notch2 binders on small-molecule microarrays, primary screen, biochemical, small-molecule microarray, 635 nm fluorescence, stem cell growth factors (AID 1073); conditions: Notch2 binding, higher = more signal
Chain of Neurogenic locus notch homolog protein 2 (Homo sapiens) (Q04721 whole entry, looked up, canonical isoform): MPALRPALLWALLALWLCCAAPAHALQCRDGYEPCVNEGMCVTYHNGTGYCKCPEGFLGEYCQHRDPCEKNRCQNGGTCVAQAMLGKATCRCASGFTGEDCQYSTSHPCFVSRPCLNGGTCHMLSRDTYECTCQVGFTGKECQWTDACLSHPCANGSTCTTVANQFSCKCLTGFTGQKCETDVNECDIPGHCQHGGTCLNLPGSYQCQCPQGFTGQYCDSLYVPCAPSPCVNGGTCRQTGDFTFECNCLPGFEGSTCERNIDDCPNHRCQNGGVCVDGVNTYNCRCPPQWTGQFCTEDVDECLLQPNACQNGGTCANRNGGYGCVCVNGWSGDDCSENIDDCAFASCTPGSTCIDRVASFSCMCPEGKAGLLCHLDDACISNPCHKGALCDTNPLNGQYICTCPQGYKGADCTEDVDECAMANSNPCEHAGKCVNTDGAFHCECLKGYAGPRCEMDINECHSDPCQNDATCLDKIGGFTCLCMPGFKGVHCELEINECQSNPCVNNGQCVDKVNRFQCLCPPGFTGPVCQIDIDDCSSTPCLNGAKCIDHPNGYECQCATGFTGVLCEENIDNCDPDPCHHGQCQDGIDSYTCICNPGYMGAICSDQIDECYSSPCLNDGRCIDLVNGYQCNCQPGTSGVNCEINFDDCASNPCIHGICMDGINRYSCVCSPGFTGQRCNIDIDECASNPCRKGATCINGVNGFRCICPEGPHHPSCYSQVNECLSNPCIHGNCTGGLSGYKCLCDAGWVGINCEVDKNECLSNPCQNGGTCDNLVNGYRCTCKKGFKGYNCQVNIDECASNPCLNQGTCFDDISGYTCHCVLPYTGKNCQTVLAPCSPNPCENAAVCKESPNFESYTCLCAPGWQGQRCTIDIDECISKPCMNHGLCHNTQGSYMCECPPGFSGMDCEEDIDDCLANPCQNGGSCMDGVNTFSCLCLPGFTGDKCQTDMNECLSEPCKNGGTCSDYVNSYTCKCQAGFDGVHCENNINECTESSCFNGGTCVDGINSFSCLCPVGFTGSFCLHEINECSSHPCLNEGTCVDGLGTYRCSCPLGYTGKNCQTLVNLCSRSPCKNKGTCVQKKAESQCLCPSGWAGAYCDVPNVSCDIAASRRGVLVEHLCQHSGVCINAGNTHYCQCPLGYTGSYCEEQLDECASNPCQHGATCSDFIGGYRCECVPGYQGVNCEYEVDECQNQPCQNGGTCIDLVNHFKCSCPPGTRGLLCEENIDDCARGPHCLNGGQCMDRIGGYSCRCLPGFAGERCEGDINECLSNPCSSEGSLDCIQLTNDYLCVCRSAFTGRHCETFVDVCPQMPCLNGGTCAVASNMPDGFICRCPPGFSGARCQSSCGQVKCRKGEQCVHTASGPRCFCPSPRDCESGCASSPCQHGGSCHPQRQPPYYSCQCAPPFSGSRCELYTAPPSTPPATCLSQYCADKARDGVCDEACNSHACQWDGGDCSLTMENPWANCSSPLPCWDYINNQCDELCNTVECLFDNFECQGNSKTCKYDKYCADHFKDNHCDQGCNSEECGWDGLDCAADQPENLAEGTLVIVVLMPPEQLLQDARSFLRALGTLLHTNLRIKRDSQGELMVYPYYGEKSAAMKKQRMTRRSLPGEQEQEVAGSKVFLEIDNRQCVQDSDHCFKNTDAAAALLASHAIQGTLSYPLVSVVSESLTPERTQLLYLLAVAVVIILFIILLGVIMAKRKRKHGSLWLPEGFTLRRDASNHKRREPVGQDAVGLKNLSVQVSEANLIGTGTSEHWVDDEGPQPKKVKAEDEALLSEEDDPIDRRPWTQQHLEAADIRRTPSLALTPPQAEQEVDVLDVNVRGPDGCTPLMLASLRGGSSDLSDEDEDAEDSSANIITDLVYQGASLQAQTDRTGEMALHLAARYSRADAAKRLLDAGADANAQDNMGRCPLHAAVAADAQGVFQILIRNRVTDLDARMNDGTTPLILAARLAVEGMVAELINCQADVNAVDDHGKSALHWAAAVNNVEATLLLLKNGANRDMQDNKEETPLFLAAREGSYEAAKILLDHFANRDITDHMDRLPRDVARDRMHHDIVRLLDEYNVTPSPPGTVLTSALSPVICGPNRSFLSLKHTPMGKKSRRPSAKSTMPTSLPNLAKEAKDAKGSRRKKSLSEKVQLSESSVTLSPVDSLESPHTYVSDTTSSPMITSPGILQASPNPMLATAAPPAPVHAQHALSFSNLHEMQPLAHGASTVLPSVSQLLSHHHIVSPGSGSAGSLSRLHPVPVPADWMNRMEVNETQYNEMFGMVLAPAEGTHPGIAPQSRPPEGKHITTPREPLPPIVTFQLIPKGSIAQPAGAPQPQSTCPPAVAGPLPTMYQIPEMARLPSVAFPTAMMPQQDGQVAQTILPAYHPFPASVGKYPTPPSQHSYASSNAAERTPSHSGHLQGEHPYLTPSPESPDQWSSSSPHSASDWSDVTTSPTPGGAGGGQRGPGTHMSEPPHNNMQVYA

[6] = biological target: Pro-neuregulin-1, membrane-bound isoform (Homo sapiens) (UniProt Q02297); assay: NRG1 binders on small-molecule microarrays, primary screen, psychiatric disease protein project, biochemical, small-molecule microarray, fluorescence 635/667 (AID 1075); conditions: NRG1 binding, 635 nm fluorescence, higher = more signal;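 note: score combines 667 nm spot fluorescence with signal to noise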
[7] = tested on: Neuregulin-1 EGF-like domain; assay: binders of neuregulin-1 EGF-like domain, primary screen, biochemical, small-molecule microarray, 635 nm fluorescence (AID 1081); conditions: small-molecule microarray binding, higher = more signal;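 note: binding of the protein to compounds printed on small-molecule microarray slides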
[8] = FRG1 promoter luciferase signal modulators, primary screen, FRG1 inhibition for FSHD, cell-based, C2C12 myotubes, firefly/Renilla luciferase, luminescence (AID 1084); conditions: higher = more signal, called active from +8 up or from −8 down
[9] = binders of probe aFST on microarray, primary screen, stem cell growth factor project, biochemical, small-molecule microarray, fluorescence 635/667 (AID 1086); conditions: higher = more signal;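 note: score merges 667 nm fluorescence with signal-to-noise of each printed compound spot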
[10] = binders of probe aHhip on microarray, primary screen, stem cell growth factor project, biochemical, small-molecule microarray, fluorescence 635/667 (AID 1087); conditions: higher = more signal;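 note: score merges spot fluorescence at 667nm with spot signal to noise ratio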
[11] = tested on: PRMT1 (protein arginine N-methyltransferase 1); assay: PRMT1 binders on small-molecule microarrays, primary screen, biochemical, small-molecule microarray, 635 nm fluorescence (AID 1088); conditions: small-molecule microarray binding, higher = more signal;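 note: binding of Prmt1 protein to compounds spotted on small-molecule microarray slides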
[12] = yeast growth modulation, basal conditions, primary screen, YJM789 clinical isolate, OD600, 24 h (AID 1089);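 note: growth of clinical yeast isolate S. cerevisiae YJM 789 seeded 1000 cells per well; test concentration not given here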; conditions: S. cerevisiae YJM789 growth, higher = more signal, called active from +8 up or from −8 down
[13] = fission yeast growth modulation, primary screen, strain 972, OD600, 24 h, no modulator (AID 1090);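 note: basal condition with compound alone and no growth modifier present; test concentration not given here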; conditions: S. pombe 972 growth, higher = more signal, called active from +8 up or from −8 down
[14] = S. cerevisiae growth modulation with rapamycin, primary screen, strain BY4716, OD600, 96 h (AID 1091); conditions: higher = more signal, called active from +8 up or from −8 down; note: test concentration not given here
[15] = biological target: Torsin-1A-interacting protein 2 (Homo sapiens) (UniProt Q8NFQ8); assay: LULL1 binders on small-molecule microarray, primary screen, cell lysate, human LULL1 lysate, 635/667 nm fluorescence (AID 1092); conditions: hLULL1 lysate binding, 635 nm fluorescence, higher = more signal;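 note: probe is lysate of COS7 cells overexpressing human LULL1; score merges per-feature 667 nm fluorescence with signal-to-noise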
[16] = E. coli growth modulation, two-sided OD650, primary screen, E. coli filamentation project, strain DRC41, 24 h (AID 1093); conditions: OD650, 24 h, higher = more signal, called active from +8 up or from −8 down;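 note: MC1000 strain lacking acrAB efflux and sulA so SOS filamentation is blocked; test concentration not given here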
[17] = small-molecule microarray binders of probe aLefty2, primary screen, biochemical, biotinylated probe, 635/667 nm fluorescence (AID 1094); conditions: higher = more signal;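 note: score merges spot fluorescence near 667 nm with spot signal-to-noise ratio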
[18] = tested on: Noggin (protein binding on small-molecule microarray); assay: Noggin binders on small-molecule microarray, primary screen, biochemical, 635/667 nm fluorescence (AID 1095); conditions: 635 nm fluorescence, higher = more signal;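 note: score merges 667 nm feature fluorescence with signal to noise over triplicate slides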
[19] = biological target: Neurogenic locus notch homolog protein 3 (Homo sapiens) (UniProt Q9UM47); assay: NOTCH3 binders on small-molecule microarray, primary screen, biochemical, 635/667 nm fluorescence (AID 1096); conditions: NOTCH3 binding, 635 nm fluorescence, higher = more signal
Chain of Neurogenic locus notch homolog protein 3 (Homo sapiens) (Q9UM47 whole entry, looked up): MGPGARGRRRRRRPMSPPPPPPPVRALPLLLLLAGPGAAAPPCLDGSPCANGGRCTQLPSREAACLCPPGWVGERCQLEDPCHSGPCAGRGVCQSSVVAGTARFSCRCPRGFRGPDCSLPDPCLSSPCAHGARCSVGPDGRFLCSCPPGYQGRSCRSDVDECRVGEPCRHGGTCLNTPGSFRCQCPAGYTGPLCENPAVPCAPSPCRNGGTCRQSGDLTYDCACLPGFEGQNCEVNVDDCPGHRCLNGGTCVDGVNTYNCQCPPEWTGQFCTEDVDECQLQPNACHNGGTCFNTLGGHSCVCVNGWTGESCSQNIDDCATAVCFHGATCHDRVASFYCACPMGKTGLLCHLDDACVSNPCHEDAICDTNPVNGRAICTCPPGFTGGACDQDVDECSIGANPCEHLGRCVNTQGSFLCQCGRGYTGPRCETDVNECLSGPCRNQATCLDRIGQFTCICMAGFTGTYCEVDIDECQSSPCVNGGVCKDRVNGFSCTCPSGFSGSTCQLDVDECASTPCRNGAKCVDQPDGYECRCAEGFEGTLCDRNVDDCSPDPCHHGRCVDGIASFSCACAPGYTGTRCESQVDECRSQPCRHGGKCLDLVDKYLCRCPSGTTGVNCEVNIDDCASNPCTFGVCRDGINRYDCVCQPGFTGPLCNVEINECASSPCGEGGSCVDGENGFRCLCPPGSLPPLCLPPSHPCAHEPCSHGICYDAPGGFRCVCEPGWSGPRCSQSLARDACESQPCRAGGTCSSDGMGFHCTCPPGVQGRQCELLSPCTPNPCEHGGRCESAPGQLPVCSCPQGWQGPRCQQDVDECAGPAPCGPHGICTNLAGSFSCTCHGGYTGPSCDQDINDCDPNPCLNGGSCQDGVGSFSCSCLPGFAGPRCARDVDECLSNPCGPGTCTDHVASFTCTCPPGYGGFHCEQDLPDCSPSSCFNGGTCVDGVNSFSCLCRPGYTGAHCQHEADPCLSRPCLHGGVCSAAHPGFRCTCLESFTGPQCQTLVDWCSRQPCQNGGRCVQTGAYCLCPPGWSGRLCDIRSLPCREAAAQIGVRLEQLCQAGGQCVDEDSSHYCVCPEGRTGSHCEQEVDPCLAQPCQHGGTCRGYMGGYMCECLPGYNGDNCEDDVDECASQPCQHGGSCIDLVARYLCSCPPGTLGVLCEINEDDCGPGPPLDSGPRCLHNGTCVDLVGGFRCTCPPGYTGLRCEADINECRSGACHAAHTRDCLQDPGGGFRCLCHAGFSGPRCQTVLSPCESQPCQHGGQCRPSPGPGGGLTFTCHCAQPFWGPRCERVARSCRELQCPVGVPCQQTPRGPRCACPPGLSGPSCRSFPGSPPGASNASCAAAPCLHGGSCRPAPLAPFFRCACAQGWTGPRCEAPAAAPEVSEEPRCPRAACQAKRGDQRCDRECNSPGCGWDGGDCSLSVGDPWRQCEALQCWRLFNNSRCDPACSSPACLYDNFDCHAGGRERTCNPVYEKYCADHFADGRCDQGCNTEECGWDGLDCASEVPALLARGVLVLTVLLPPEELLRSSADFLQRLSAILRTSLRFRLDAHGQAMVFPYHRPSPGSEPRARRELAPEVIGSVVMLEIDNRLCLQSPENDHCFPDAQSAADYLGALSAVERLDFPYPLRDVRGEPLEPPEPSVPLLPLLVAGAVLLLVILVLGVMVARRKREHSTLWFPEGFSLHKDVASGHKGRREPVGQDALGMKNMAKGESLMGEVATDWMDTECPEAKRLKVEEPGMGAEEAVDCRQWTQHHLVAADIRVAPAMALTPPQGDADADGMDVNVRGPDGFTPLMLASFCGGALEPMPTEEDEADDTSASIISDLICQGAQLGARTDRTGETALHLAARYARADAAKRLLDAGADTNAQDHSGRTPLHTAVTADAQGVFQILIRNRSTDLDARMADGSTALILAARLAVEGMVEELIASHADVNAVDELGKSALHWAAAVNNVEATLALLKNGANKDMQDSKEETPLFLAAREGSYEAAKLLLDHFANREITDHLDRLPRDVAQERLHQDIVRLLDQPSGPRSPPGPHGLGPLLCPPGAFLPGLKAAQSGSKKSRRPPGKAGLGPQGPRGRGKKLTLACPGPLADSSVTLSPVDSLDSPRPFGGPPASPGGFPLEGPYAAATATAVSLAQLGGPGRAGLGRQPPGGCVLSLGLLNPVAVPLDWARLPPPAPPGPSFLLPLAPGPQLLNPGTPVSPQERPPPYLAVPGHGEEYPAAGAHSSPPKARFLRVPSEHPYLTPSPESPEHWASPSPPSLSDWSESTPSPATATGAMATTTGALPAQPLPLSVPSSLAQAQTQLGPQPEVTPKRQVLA

[20] = small-molecule microarray binders of probe aEGFR, primary screen, biochemical, biotinylated probe, 635/667 nm fluorescence (AID 1097); conditions: higher = more signal;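 note: probe is a biotinylated anti-EGFR antibody binding compounds printed on slides; score combines fluorescence near 667 nm and signal to noise of each spot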

Row | SMILES | composite z-score [1] | composite z-score [2] | composite z-score [3] | composite z-score [4] | composite z-score [5] | composite z-score [6] | composite z-score [7] | z-score [8] | composite z-score [9] | composite z-score [10] | composite z-score [11] | z-score [12] | z-score [13] | z-score [14] | composite z-score [15] | z-score [16] | composite z-score [17] | composite z-score [18] | composite z-score [19] | composite z-score [20]
1 | C=C[C@@H](COC(C)=O)N(Cc1ccccc1[N+](=O)[O-])S(=O)(=O)c1ccc(Br)cc1 | 0.0537 | 0.98 | 0.033 | 0.372 | 1.01 | 0.939 | 0.974 | -3.14 (inactive) | 0.399 | 0.0524 | 0.61 | -3.84 (inactive) | -2.76 (inactive) | -0.748 (inactive) | 1.43 | 1.91 (inactive) | -0.297 | 1.1 | 0.945 | 0.212
2 | O=C1N(CCS(=O)(=O)c2ccccc2)Cc2ccccc2[C@H]2OC(c3ccc(OCCCO)cc3)=N[C@@]12CCS(=O)(=O)c1ccccc1 | 1.11 | 0.994 | 0.145 | 0.784 | 1.37 | 1.62 | 1.36 | -2.53 (inactive) | 0.593 | -0.189 | 1.57 | 1.91 (inactive) | 1.62 (inactive) | 8.55 (active) | 3.01 | -0.409 (inactive) | 0.417 | 0.894 | 1.06 | 0.162
3 | C=CCOC(=O)[C@H]1[C@@H]2C(=O)O[C@@H](c3ccccc3)[C@@H](c3ccccc3)N2[C@@H](c2ccc(OCCOC(=O)[C@@H]3C[C@@H]4C(=O)N5CCC[C@H]5C(=O)N4[C@@H]3c3ccc(O)cc3)cc2)[C@]12C(=O)Nc1ccccc12 | -0.212 | 0.434 | -0.108 | 0.282 | 0.356 | 0.771 | 1.28 | -0.105 (inactive) | 0.328 | -0.249 | 1.53 | 0.821 (inactive) | 1.64 (inactive) | 3.79 (inactive) | 2.63 | 0.621 (inactive) | -0.0984 | 1.15 | 0.799 | -0.096
4 | C=C(CCCC)C(=O)CC[C@H](OC(=O)c1cccnc1)c1cccc(OCCO)c1 | 0.17 | -0.218 | -0.157 | 0.387 | -0.818 | 0.941 | 0.762 | -0.594 (inactive) | 0.0945 | -0.236 | 1.3 | 1.61 (inactive) | -0.86 (inactive) | 1.13 (inactive) | 1 | 0.241 (inactive) | -0.141 | 0.257 | -0.139 | -0.0818
5 | C[C@H]1NC(=O)[C@H](Cc2ccccc2)NC(=O)[C@@]23C(=O)N[C@@H](Cc4ccccc4)C2[C@H](C)[C@@]2(C)O[C@H]2C3/C=C/C/C=C\CNC1=O (stereo not given in full) | -0.231 | 0.32 | -0.0878 | -0.32 | -0.221 | -0.547 | -0.867 | 0.049 (inactive) | -0.146 | 0.238 | -0.839 | 0.967 (inactive) | 0.266 (inactive) | 0.865 (inactive) | -1.32 | 1 (inactive) | -0.0724 | -0.389 | -0.795 | -0.183
6 | CCCCC=C[C@@H](NC(=O)c1ccco1)c1ccccc1 | -0.0252 | 0.0908 | 0.0603 | 0.372 | 0.929 | 0.783 | -0.628 | 1.36 (inactive) | 0.199 | 0.525 | -0.568 | 0.529 (inactive) | 1 (inactive) | 1.92 (inactive) | 0.539 | -0.675 (inactive) | -0.0251 | 0.103 | 0.657 | 0.0836
7 | O=C(NCc1ccccc1)[C@]1(CCS(=O)(=O)c2ccccc2)N=C(c2ccc(OCCCO)cc2)O[C@@H]1c1ccccc1 | 0.0169 | 0.938 | 0.0485 | 1.05 | 1.68 | 1.48 | 1.18 | -2.35 (inactive) | 1.31 | -0.378 | 1.57 | 0.63 (inactive) | 0.194 (inactive) | 36.9 (active) | 1.78 | 0.887 (inactive) | -0.0552 | 0.204 | 1.07 | 0.219
8 | C=CCNC(=O)[C@@H]1[C@H]2C(=O)O[C@H](c3ccccc3)[C@H](c3ccccc3)N2[C@H](c2ccc(OCCO)cc2)[C@@]12C(=O)Nc1ccccc12 | 0.511 | 0.0949 | -0.116 | 0.405 | 0.117 | 1.51 | 1.23 | -1.05 (inactive) | 0.627 | -0.513 | 1.55 | -1.2 (inactive) | 0.406 (inactive) | 2.21 (inactive) | 2.46 | 0.462 (inactive) | -0.175 | 1.28 | 1.09 | -0.197
9 | C=CC(COC(C)=O)NS(=O)(=O)c1ccc(Br)cc1 (stereo not given) | -0.647 | 0.58 | -0.105 | 0.366 | 0.363 | 0.0456 | 0.583 | -0.747 (inactive) | 0.0296 | 0.174 | 0.1 | -0.141 (inactive) | -0.467 (inactive) | -0.9 (inactive) | 0.185 | -0.975 (inactive) | 0.0216 | 0.598 | 0.604 | 0.0749
10 | CCOC(=O)C1=CC[C@@H](c2ccccc2Cl)N(S(=O)(=O)c2ccc(C)cc2)C1 | 0.091 | -0.507 | 0.102 | 0.435 | 1.3 | 1.31 | 0.828 | -3 (inactive) | 0.802 | 0.0373 | 0.98 | -2.37 (inactive) | 0.307 (inactive) | 0.661 (inactive) | 2.24 | -0.239 (inactive) | 0.264 | -0.434 | 1.04 | -0.178
